Measured values taken from the supplement of paper PMC8728848.
The full list was thinned out, with the strongest signals kept by preference.

Experiments:
Assay in all cases: glycan array binding signal (z-score within array); higher = stronger binding
Details in all cases: glycan notation: IUPAC condensed, linker removed
[1] = molecular target: Fuc(a1-2)Gal(b1-3)GalNAc(b1-4)[Neu5Ac(a2-3)]Gal(b1-4)Glc
Outline: (§1)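 From the Consortium for Functional Glycomics database, 3228 arrays were curated, keeping only those whose protein sequence was available. Binding is given as a within-array Z-score averaged across arrays sharing a protein sequence and across linkers. Negative Z-scores can be read as non-binding.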

[2] = molecular target: Fuc(a1-2)[Gal(a1-3)]Gal(b1-4)GlcNAc(b1-2)Man
Outline: as §1

[3] = molecular target: Fuc(a1-2)[Gal(a1-3)]Gal(b1-4)GlcNAc(b1-2)Man(a1-3)[Fuc(a1-2)[Gal(a1-3)]Gal(b1-4)GlcNAc(b1-2)Man(a1-6)]Man(b1-4)GlcNAc(b1-4)GlcNAc
Outline: as §1

[4] = molecular target: Fuc(a1-2)[Gal(a1-3)]Gal(b1-4)GlcNAc(b1-3)GalNAc
Outline: as §1

[5] = molecular target: Fuc(a1-2)[Gal(a1-3)]Gal(b1-4)[Fuc(a1-3)]GlcNAc
Outline: as §1

[6] = molecular target: Fuc(a1-4)GlcNAc
Outline: as §1

[7] = molecular target: Gal(a1-3)Gal(b1-3)GlcNAc(b1-2)Man(a1-3)[Gal(a1-3)Gal(b1-3)GlcNAc(b1-2)Man(a1-6)]Man(b1-4)GlcNAc(b1-4)GlcNAc
Outline: as §1

[8] = molecular target: Gal(a1-3)Gal(b1-3)GlcNAc(b1-3)GalNAc
Outline: as §1

[9] = molecular target: Gal(a1-3)Gal(b1-3)[Fuc(a1-4)]GlcNAc(b1-2)Man(a1-3)[Gal(a1-3)Gal(b1-3)[Fuc(a1-4)]GlcNAc(b1-2)Man(a1-6)]Man(b1-4)GlcNAc(b1-4)GlcNAc
Outline: as §1

[10] = molecular target: Gal(a1-3)Gal(b1-4)GlcNAc(b1-2)Man
Outline: as §1

[11] = molecular target: Gal(a1-3)Gal(b1-4)GlcNAc(b1-2)Man(a1-3)[Gal(a1-3)Gal(b1-4)GlcNAc(b1-2)Man(a1-6)]Man(b1-4)GlcNAc(b1-4)GlcNAc
Outline: as §1

[12] = molecular target: Gal(a1-3)Gal(b1-4)GlcNAc(b1-6)GalNAc
Outline: as §1

[13] = molecular target: Gal(a1-3)Gal(b1-4)[Fuc(a1-3)]GlcNAc
Outline: as §1

[14] = molecular target: Gal(a1-4)Gal(b1-4)Glc
Outline: as §1

[15] = molecular target: Gal(a1-4)Gal(b1-4)GlcNAc(b1-2)Man(a1-3)[Gal(a1-4)Gal(b1-4)GlcNAc(b1-2)Man(a1-6)]Man(b1-4)GlcNAc(b1-4)GlcNAc
Outline: as §1

[16] = molecular target: Gal(a1-6)Glc
Outline: as §1

[17] = molecular target: Gal(b1-3)GlcNAc(b1-3)Gal(b1-4)GlcNAc(b1-2)[Gal(b1-3)GlcNAc(b1-3)Gal(b1-4)GlcNAc(b1-6)]Man(a1-6)[Gal(b1-3)GlcNAc(b1-3)Gal(b1-4)GlcNAc(b1-2)Man(a1-3)]Man(b1-4)GlcNAc(b1-4)[Fuc(a1-6)]GlcNAc
Outline: as §1

[18] = molecular target: Gal(b1-3)GlcNAc(b1-3)Gal(b1-4)GlcNAc(b1-3)Gal(b1-4)GlcNAc(b1-2)[Gal(b1-3)GlcNAc(b1-3)Gal(b1-4)GlcNAc(b1-3)Gal(b1-4)GlcNAc(b1-6)]Man(a1-6)[Gal(b1-3)GlcNAc(b1-3)Gal(b1-4)GlcNAc(b1-3)Gal(b1-4)GlcNAc(b1-2)Man(a1-3)]Man(b1-4)GlcNAc(b1-4)[Fuc(a1-6)]GlcNAc
Outline: as §1

[19] = molecular target: Gal(b1-4)Gal
Outline: as §1

[20] = molecular target: Gal(b1-4)Glc
Outline: as §1

[21] = molecular target: Gal(b1-4)GlcNAc(b1-2)Man(a1-3)Man(b1-4)GlcNAc(b1-4)GlcNAc
Outline: as §1

[22] = molecular target: Gal(b1-4)GlcNAc(b1-3)Gal(b1-4)GlcNAc
Outline: as §1

[23] = molecular target: Gal3S(b1-4)[Fuc(a1-3)]Glc6S
Outline: as §1

[24] = molecular target: Gal3S4S(b1-4)GlcNAc
Outline: as §1

[25] = molecular target: Gal3S6S(b1-4)GlcNAc
Outline: as §1

[26] = molecular target: Gal6S(b1-3)GlcNAc
Outline: as §1

[27] = molecular target: GalNAc(b1-4)GlcNAc(b1-2)Man(a1-3)[GalNAc(b1-4)GlcNAc(b1-2)Man(a1-6)]Man(b1-4)GlcNAc(b1-4)GlcNAc
Outline: as §1

B1: SJCP3842 (Schistosoma japonicum) (protein)
chain: MFKMRIINLVNISTVLLLINLLQTKSRLVGKENGFMLTVSIYGAQLSDKMTSVPVSWTIDYEDPEKSAFKKLVTDSCDTFSEYVKSQIPKGSVDGQCTSHIFQRPGSGSGVSISLTLSFIYVDVTQPDTVALKTELEKHFANFVTIHSHKITQAQFRINQKAIVIPTGDKDAIDGSKWKIIAIIALVALAIVVIGGFIYICVK
glycan array binding signal (z-score) [1]: 0.207
glycan array binding signal (z-score) [2]: -1.05
glycan array binding signal (z-score) [3]: 0.46
glycan array binding signal (z-score) [4]: 0.343
glycan array binding signal (z-score) [5]: 0.536
glycan array binding signal (z-score) [6]: 4.44
glycan array binding signal (z-score) [7]: 3.31
glycan array binding signal (z-score) [8]: 0.153
glycan array binding signal (z-score) [9]: 2.45
glycan array binding signal (z-score) [10]: -1.09
glycan array binding signal (z-score) [11]: -0.76
glycan array binding signal (z-score) [12]: -0.327
glycan array binding signal (z-score) [13]: 0.63
glycan array binding signal (z-score) [14]: -1.04
glycan array binding signal (z-score) [15]: 2.55
glycan array binding signal (z-score) [16]: -1.59
glycan array binding signal (z-score) [17]: 1.25
glycan array binding signal (z-score) [18]: 1.37
glycan array binding signal (z-score) [19]: -0.475
glycan array binding signal (z-score) [20]: -1.59
glycan array binding signal (z-score) [21]: -0.919
glycan array binding signal (z-score) [22]: -0.05
glycan array binding signal (z-score) [23]: 2.61
glycan array binding signal (z-score) [24]: -0.987
glycan array binding signal (z-score) [25]: 2.36
glycan array binding signal (z-score) [26]: -0.626
glycan array binding signal (z-score) [27]: 0.2
